For 9 molecules, growth inhibition results are on record in PubChem BioAssay (NCI).

Compounds without any hit were thinned out: in the full panel of roughly 79,000, 15% have a hit. A number with no mark means an inactive call. The source made the active and inactive calls. Cut-off read from the data, not from the text of the source: active = growth inhibition above about 70%; inactive = the rest.

Test [1] in a line: NCI Yeast Anticancer Drug Screen. Data for the rad50 strain (AID 155).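 Note: 0% = growth of vehicle-only cultures of the same strain.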 The settings on record: S. cerevisiae rad50 strain growth inhibition, active compounds read high. An outline of the steps: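 DNA repair mutant yeast, compound exposure, growth read-out; inhibition is taken relative to vehicle.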
The nature of test [2]: NCI Yeast Anticancer Drug Screen. Data for the mec2-1 strain (AID 157). The settings on record: S. cerevisiae mec2-1 strain, active compounds read high. An outline of the steps: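 Vehicle-treated cultures served as reference for growth inhibition of compound-exposed mec2-1 yeast.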
Test [3] is described as follows: NCI Yeast Anticancer Drug Screen. Data for the sgs1 mgt1 strain (AID 161).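 Note: 0% = growth of cultures given vehicle only.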 The settings on record: S. cerevisiae sgs1 mgt1 strain, active compounds read high. An outline of the steps:
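Test agents were incubated with a DNA-repair-mutant yeast strain. Growth was then read and compared against vehicle-treated controls.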

A short description of test [4]: NCI Yeast Anticancer Drug Screen. Data for the cln2 rad14 strain (AID 165).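 Note: 0% = growth equal to vehicle treated cultures.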 The settings on record: S. cerevisiae cln2 rad14 strain, active compounds read high. An outline of the steps:
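Each compound was tested on cln2 rad14 yeast. Inhibition of growth was calculated against vehicle-exposed controls.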

Test [5] can be described thus: NCI Yeast Anticancer Drug Screen. Data for the bub3 strain (AID 167). The settings on record: S. cerevisiae bub3 mutant strain, active compounds read high. The gist of the method:
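In this screen, a yeast mutant lacking normal mitotic checkpoint function is challenged with compound. Relative growth versus vehicle gives the inhibition value.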

A short description of test [6]: NCI Yeast Anticancer Drug Screen. Data for the mlh1 rad18 strain (AID 175). The settings on record: S. cerevisiae mlh1 rad18 strain growth inhibition, active compounds read high. An outline of the steps: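 Vehicle-treated cultures served as the reference for growth inhibition in a yeast strain carrying DNA damage repair alterations exposed to each compound.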
Setting [7] is: at 5.0 µM (retest, dose inferred, filed as 0.5).
Setting [8] is: at 50.0 µM (retest, dose inferred, filed as 5.0).

With `COC(=O)CS(=O)(=O)CCS(=O)(=O)CC(=O)OC`, the growth inhibition in test [1] (setting [7]) is -4%; in test [1] (setting [8]), 3%; in test [1] (at 50.0 µM), -0.4%; in test [2] (setting [7]) it was -2%; in test [2] (setting [8]), 8%; in test [2] (at 50.0 µM), 11.9%. Also, the growth inhibition is -1% in test [3] (setting [7]); 14% in test [3] (setting [8]); 4.65% in test [3] (at 50.0 µM); -1% in test [4] (setting [7]); 1% in test [4] (setting [8]); -1.25% in test [4] (at 50.0 µM). Moreover, the growth inhibition in test [5] (setting [7]) was -1%; in test [5] (setting [8]), 15%; in test [5] (at 50.0 µM), 60.1%; in test [6] (setting [7]), -3%; in test [6] (setting [8]), 11%; in test [6] (at 50.0 µM) it was 20.4%.
`CC1(C)S[C@@H]2[C@H](N3C(=O)c4ccccc4C3=O)CN2[C@H]1NC(=O)N[C@@H]1N2C[C@@H](N3C(=O)c4ccccc4C3=O)[C@H]2SC1(C)C`: the growth inhibition in test [1] (setting [7]) is 0%; in test [1] (setting [8]), 18%; in test [1] (at 50.0 µM), 39.6%; in test [2] (setting [7]) it was -4%; in test [2] (setting [8]), 43%; in test [2] (at 50.0 µM) it was 63.8%. The growth inhibition in test [3] (setting [7]) was -2%; in test [3] (setting [8]) it was 20%; in test [3] (at 50.0 µM), 43%; in test [4] (setting [7]), -6%; in test [4] (setting [8]), 44%; in test [4] (at 50.0 µM), 23.2%. The growth inhibition in test [5] (setting [7]) was 4%; in test [5] (setting [8]) it was 93% (active); in test [5] (at 50.0 µM), 92.8% (active); in test [6] (setting [7]), -2%; in test [6] (setting [8]), 36%; in test [6] (at 50.0 µM) it was 70.8% (active).
Take `Oc1cccc2c(Br)ccnc12`: the growth inhibition in test [1] (setting [7]) is -5%; in test [1] (setting [8]) it was 100% (active); in test [1] (at 50.0 µM), 87% (active); in test [2] (setting [7]), -21%; in test [2] (setting [8]), 99% (active); in test [2] (at 50.0 µM) it was 92% (active). Further, the growth inhibition in test [3] (setting [7]) is -33%; in test [3] (setting [8]), 99% (active); in test [3] (at 50.0 µM), 85% (active); in test [4] (setting [7]), -5%; in test [4] (setting [8]) it was 99% (active); in test [4] (at 50.0 µM), 87.8% (active). Moreover, the growth inhibition in test [5] (setting [7]) was -29%; in test [5] (setting [8]), 99% (active); in test [5] (at 50.0 µM), 87.2% (active); in test [6] (setting [7]), 15%; in test [6] (setting [8]) it was 99% (active); in test [6] (at 50.0 µM) it was 81.8% (active).
On to `NC1NCCC(=O)N1CCc1c[nH]c2ccccc12` (configuration not stated), for which the growth inhibition in test [1] (setting [7]) was -18%; in test [1] (setting [8]) it was 99% (active); in test [1] (at 50.0 µM), 65.9%; in test [2] (setting [7]), 7%; in test [2] (setting [8]), 100% (active); in test [2] (at 50.0 µM), 54.9%. The growth inhibition was -22% in test [3] (setting [7]); 99% (active) in test [3] (setting [8]); 54.4% in test [3] (at 50.0 µM); 31% in test [4] (setting [7]); 99% (active) in test [4] (setting [8]); 22.3% in test [4] (at 50.0 µM). For the same molecule, the growth inhibition in test [5] (setting [7]) is -26%; in test [5] (setting [8]) it was 100% (active); in test [5] (at 50.0 µM), 74.5% (active); in test [6] (setting [7]), -12%; in test [6] (setting [8]), 100% (active); in test [6] (at 50.0 µM), 53.6%.
Consider `CCCCOC(=O)c1cnc[nH]c1=O`, for which the growth inhibition in test [1] (setting [7]) was 3%; in test [1] (setting [8]) it was 17%; in test [1] (at 50.0 µM) it was 0.5%; in test [2] (setting [7]), 2%; in test [2] (setting [8]), 3%; in test [2] (at 50.0 µM), -2.65%. Also, the growth inhibition was 0% in test [3] (setting [7]); 8% in test [3] (setting [8]); 8.15% in test [3] (at 50.0 µM); 4% in test [4] (setting [7]); 3% in test [4] (setting [8]); 10.4% in test [4] (at 50.0 µM). Also, the growth inhibition in test [5] (setting [7]) is -5%; in test [5] (setting [8]), 14%; in test [5] (at 50.0 µM), 3.55%; in test [6] (setting [7]), 24%; in test [6] (setting [8]) it was 12%; in test [6] (at 50.0 µM), 8.65%.
On to `O=C([O][Sb]([O]C(=O)C(Cl)(Cl)Cl)([c]1ccccc1)([c]1ccccc1)[c]1ccccc1)C(Cl)(Cl)Cl`, for which the growth inhibition in test [1] (setting [7]) is 12%; in test [1] (setting [8]), 76% (active); in test [1] (at 50.0 µM) it was 41%; in test [2] (setting [7]) it was 7%; in test [2] (setting [8]) it was 56%; in test [2] (at 50.0 µM), 29.2%. The growth inhibition in test [3] (setting [7]) is 10%; in test [3] (setting [8]) it was 77% (active); in test [3] (at 50.0 µM) it was 67.1%; in test [4] (setting [7]), -5%; in test [4] (setting [8]), 55%; in test [4] (at 50.0 µM), 11.9%. In addition, the growth inhibition in test [5] (setting [7]) is 6%; in test [5] (setting [8]), 76% (active); in test [5] (at 50.0 µM), -69.9%; in test [6] (setting [7]) it was 3%; in test [6] (setting [8]), 79% (active); in test [6] (at 50.0 µM), 66.7%.
For the molecule `O=[N+]([O-])c1cccc2c1[nH]c1c(-c3ccccc3)nccc12`, the growth inhibition in test [1] (setting [7]) was 2%; in test [1] (setting [8]), 83% (active); in test [1] (at 50.0 µM), 87.8% (active); in test [2] (setting [7]), 4%; in test [2] (setting [8]), 83% (active); in test [2] (at 50.0 µM) it was 47.8%. Besides, the growth inhibition in test [3] (setting [7]) was 4%; in test [3] (setting [8]) it was 93% (active); in test [3] (at 50.0 µM), 81% (active); in test [4] (setting [7]) it was 0%; in test [4] (setting [8]) it was 67%; in test [4] (at 50.0 µM), 80.3% (active). Further, the growth inhibition was 1% in test [5] (setting [7]); 67% in test [5] (setting [8]); 40% in test [5] (at 50.0 µM); 0% in test [6] (setting [7]); 89% (active) in test [6] (setting [8]); 89.8% (active) in test [6] (at 50.0 µM).
Consider `Clc1ccc(CSCCc2ccncc2)cc1Cl`, for which the growth inhibition in test [1] (setting [7]) is -5%; in test [1] (setting [8]), 98% (active); in test [1] (at 50.0 µM), 98.7% (active); in test [2] (setting [7]), 0%; in test [2] (setting [8]) it was 96% (active); in test [2] (at 50.0 µM), 99% (active). For the same molecule, the growth inhibition in test [3] (setting [7]) is 5%; in test [3] (setting [8]), 97% (active); in test [3] (at 50.0 µM), 97.5% (active); in test [4] (setting [7]) it was -19%; in test [4] (setting [8]) it was 95% (active); in test [4] (at 50.0 µM), 97.6% (active). For the same molecule, the growth inhibition in test [5] (setting [7]) is 5%; in test [5] (setting [8]), 98% (active); in test [5] (at 50.0 µM), 98.2% (active); in test [6] (setting [7]), 4%; in test [6] (setting [8]) it was 97% (active); in test [6] (at 50.0 µM) it was 98.8% (active).
Turning to `O=C(O)c1ccc(NC(c2ccccc2)c2ccc3cccnc3c2O)cc1` (configuration not stated), the growth inhibition in test [1] (setting [7]) is -12%; in test [1] (setting [8]), 98% (active); in test [1] (at 50.0 µM) it was 98.2% (active); in test [2] (setting [7]) it was 2%; in test [2] (setting [8]) it was 98% (active); in test [2] (at 50.0 µM) it was 98% (active). For the same molecule, the growth inhibition in test [3] (setting [7]) is -8%; in test [3] (setting [8]), 98% (active); in test [3] (at 50.0 µM) it was 97.8% (active); in test [4] (setting [7]), -40%; in test [4] (setting [8]), 95% (active); in test [4] (at 50.0 µM), 97.5% (active). Moreover, the growth inhibition in test [5] (setting [7]) is -3%; in test [5] (setting [8]), 98% (active); in test [5] (at 50.0 µM), 97.7% (active); in test [6] (setting [7]), 9%; in test [6] (setting [8]) it was 98% (active); in test [6] (at 50.0 µM) it was 98.2% (active).
